These results are taken from PubChem BioAssay (NCI).

This is part of a sample that, as a whole, favours compounds with a hit. Of some 83,000 tested, about 20% had one in any assay.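 A percent growth of 40 corresponds to 60% growth inhibition; 0 means no net growth; -100 means all cells died. Active threshold: below 10.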 A number with no mark means an inactive call. Calls of active or inactive are those of the source.

Among the test systems are SK-MEL-2 melanoma; EKVX NSCLC; SN12C renal; UO-31 renal; TK-10 renal; ACHN renal; CAKI-1 renal; A498 renal; CCRF-CEM leukemia; MOLT-4 leukemia; SR leukemia; RPMI-8226 leukemia; OVCAR-8 ovarian; OVCAR-5 ovarian; OVCAR-4 ovarian; SK-OV-3 ovarian; IGROV1 ovarian; OVCAR-3 ovarian; HS 578T breast; NCI/ADR-RES ovarian.
Holding throughout (assay): NCI-60 one-dose screen, 48 h (100 = growth as untreated, 0 = no growth, -100 = all killed)
Holding throughout (conditions): 10 µM unless noted

As to `CCN=c1sc2c(n1NC(=O)c1cc3ccc1CCc1ccc(cc1)CC3)C(=O)c1ccccc1C2=O`, the growth with SK-MEL-2 melanoma is -40.6% (active); with EKVX NSCLC, -61.3% (active); in the test on SN12C renal, -91.2% (active); with UO-31 renal, -73.1% (active); with TK-10 renal, 88.6%; in the test with ACHN renal, -90.2% (active). Besides, the growth with CAKI-1 renal was 8.85% (active); in the test on A498 renal it was 51.6%; with CCRF-CEM leukemia it was -16% (active); with MOLT-4 leukemia it was -32.8% (active); with SR leukemia it was -3.66% (active); in the test with RPMI-8226 leukemia, -33.6% (active). Also, the growth is -82.6% (active) with OVCAR-8 ovarian; -77.4% (active) with OVCAR-5 ovarian; -98.4% (active) in the test on OVCAR-4 ovarian; 62% with SK-OV-3 ovarian; -39.8% (active) with IGROV1 ovarian; -18.8% (active) in the test on OVCAR-3 ovarian. In addition, the growth in the test on HS 578T breast is -8.98% (active).
For `Cc1nn(C)c2ncnc(Nc3ccccc3Br)c12`, the growth with SK-MEL-2 melanoma is 100%; in the test on EKVX NSCLC, 60.6%; in the test with SN12C renal, 98.8%; in the test with UO-31 renal it was 96.8%; in the test on TK-10 renal, 97%; in the test with ACHN renal, 106%. Further, the growth with CAKI-1 renal is 102%; in the test with A498 renal, 71.4%; in the test on CCRF-CEM leukemia, 93.3%; in the test with MOLT-4 leukemia it was 95.9%; with SR leukemia, 84.8%; with RPMI-8226 leukemia, 95.2%. The growth is 106% in the test on OVCAR-8 ovarian; 99.6% in the test with OVCAR-5 ovarian; 109% in the test with OVCAR-4 ovarian; 99% in the test on SK-OV-3 ovarian; 105% with IGROV1 ovarian; 108% with OVCAR-3 ovarian. Moreover, the growth in the test with HS 578T breast is 101%.
In the case of `COC(CCP(=O)(c1ccccc1)c1ccccc1)(C(=O)c1ccccc1)c1ccccc1` (centres undefined), the growth was 34.7% in the test with SK-MEL-2 melanoma; 59.2% in the test on EKVX NSCLC; 96.7% with SN12C renal; 33.4% in the test on UO-31 renal; 81.1% in the test with TK-10 renal; 71.5% in the test on ACHN renal. Besides, the growth with CAKI-1 renal is 87.1%; in the test on A498 renal it was 83.4%; in the test on CCRF-CEM leukemia, 35.4%; with MOLT-4 leukemia, 18.3%; in the test on SR leukemia, -8.14% (active); in the test with RPMI-8226 leukemia, 4.88% (active). The growth in the test on OVCAR-8 ovarian is 77%; with OVCAR-5 ovarian, 84.1%; with OVCAR-4 ovarian, 61.3%; with SK-OV-3 ovarian, 83.5%; with IGROV1 ovarian it was -19.4% (active); with OVCAR-3 ovarian, 77.1%. For the same compound, the growth in the test on HS 578T breast is 83.5%.
For the compound `CCN1C(=O)N(CC)C2C1NN=c1s/c(=C\c3ccccc3)c(=O)n12` (centres undefined), the growth in the test on SK-MEL-2 melanoma was 42.5%; with EKVX NSCLC it was 47.1%; in the test with SN12C renal, 26.5%; in the test with UO-31 renal it was 37.9%; in the test on TK-10 renal it was 65.6%; in the test on ACHN renal it was 30.2%. Also, the growth is 27.1% in the test on CAKI-1 renal; 9.75% (active) with A498 renal; 6.04% (active) in the test on CCRF-CEM leukemia; 10.9% in the test on MOLT-4 leukemia; 14.8% in the test with SR leukemia; 11.6% with RPMI-8226 leukemia. For the same compound, the growth with OVCAR-8 ovarian was -9.95% (active); in the test with OVCAR-5 ovarian it was 30.2%; in the test with OVCAR-4 ovarian, 48.1%; in the test on SK-OV-3 ovarian, 33.5%; in the test with IGROV1 ovarian it was 19.8%; in the test with OVCAR-3 ovarian it was -7.69% (active). In addition, the growth in the test on HS 578T breast was 16.8%; in the test with NCI/ADR-RES ovarian it was 2.31% (active).
As to `Cc1ccc(Nc2nc(N)nc(N)c2N=O)cc1Cl`, the growth is 85.8% with SK-MEL-2 melanoma; 81.5% in the test with EKVX NSCLC; 90% in the test on SN12C renal; 56.5% with UO-31 renal; 96.2% in the test on TK-10 renal; 72.2% in the test on ACHN renal. The growth with CAKI-1 renal is 82.2%; with A498 renal it was 119%; with CCRF-CEM leukemia, 89.8%; with MOLT-4 leukemia, 68.7%; in the test with SR leukemia, 72.5%; in the test on RPMI-8226 leukemia, 78.3%. For the same compound, the growth in the test on OVCAR-8 ovarian was 95.8%; in the test on OVCAR-5 ovarian, 93.9%; in the test on OVCAR-4 ovarian, 76.9%; in the test with SK-OV-3 ovarian, 96.6%; in the test with IGROV1 ovarian, 37.7%; in the test on OVCAR-3 ovarian it was 68.3%. Further, the growth in the test on HS 578T breast is 75.2%; in the test on NCI/ADR-RES ovarian, 79.3%.
As for `Cc1ccc(Nc2cc(N)nc(N)n2)cc1`, the growth was 112% in the test on SK-MEL-2 melanoma; 95.7% in the test on EKVX NSCLC; 110% in the test with SN12C renal; 87.7% in the test with UO-31 renal; 108% in the test on TK-10 renal; 102% with ACHN renal. For the same compound, the growth is 87.1% in the test with CAKI-1 renal; 105% in the test on A498 renal; 107% in the test on CCRF-CEM leukemia; 91.3% in the test with MOLT-4 leukemia; 105% in the test on SR leukemia; 93.5% in the test with RPMI-8226 leukemia. Also, the growth in the test with OVCAR-8 ovarian is 103%; in the test with OVCAR-5 ovarian it was 107%; with OVCAR-4 ovarian it was 96.9%; in the test on SK-OV-3 ovarian, 98.1%; in the test with IGROV1 ovarian it was 92.4%; in the test on OVCAR-3 ovarian it was 99.6%. Further, the growth in the test with HS 578T breast was 100%.
Consider `CN1CCN(Cc2ccc(NC(=O)c3cncc(C#Cc4c(N)ncc5cc(F)ccc45)c3)cc2C(F)(F)F)CC1`, for which the growth with SK-MEL-2 melanoma is -2.97% (active); in the test on EKVX NSCLC, 69.6%; in the test on SN12C renal, 41.7%; with UO-31 renal, 14.6%; with TK-10 renal, 67.4%; in the test on ACHN renal, 40.4%. Also, the growth with CAKI-1 renal is 62%; with A498 renal, 73.6%; in the test on CCRF-CEM leukemia, -13.6% (active); with MOLT-4 leukemia, -59.6% (active); with SR leukemia, 0.501% (active); in the test on RPMI-8226 leukemia, -14% (active). The growth with OVCAR-8 ovarian is 28%; in the test with OVCAR-5 ovarian, 43.7%; in the test with OVCAR-4 ovarian, 54.4%; in the test on SK-OV-3 ovarian, 82.6%; with IGROV1 ovarian it was 15.1%; in the test on OVCAR-3 ovarian it was 76.3%.
For `Cc1nn(-c2ccccc2)c(Oc2ccccc2)c1/C=N/NC(=O)Cn1c(=O)sc2ccccc21`, the growth was 42.6% in the test with SK-MEL-2 melanoma; 33.3% in the test on EKVX NSCLC; 61.4% in the test with SN12C renal; 35% in the test on UO-31 renal; 60.7% in the test on TK-10 renal; 47.2% in the test with ACHN renal. The growth is 33.4% with CAKI-1 renal; 45.6% in the test with A498 renal; 49.9% with CCRF-CEM leukemia; 10.3% with MOLT-4 leukemia; 38.2% in the test on SR leukemia; 33.8% in the test on RPMI-8226 leukemia. The growth with OVCAR-8 ovarian was 48.8%; in the test on OVCAR-5 ovarian it was 81.5%; in the test on OVCAR-4 ovarian it was 44.1%; with SK-OV-3 ovarian it was 61%; in the test on IGROV1 ovarian, 54.4%; with OVCAR-3 ovarian, 61.6%. Besides, the figures for the growth in the test with HS 578T breast and with NCI/ADR-RES ovarian were 67.6% and 44.4%, respectively.
